# Results: PubChem BioAssay
# Several values for one entry are separate records, joined by “and”; a condition that tells them apart may be missing. Equal entries are not always repeated. Activity calls are given as the source filed them. Unless noted, how the calls were made is not given here.
# Assays:
# [1] = anti-His antibody binders, primary screen, artefact control for SMM control protein annotation, biochemical, small-molecule microarray, 635 nm fluorescence (AID 1128); details: anti-His Alexa647 antibody binding, higher = more signal;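 further: score merges feature fluorescence with signal-to-noise for each printed compound spot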
# [2] = test system: Human papillomavirus type 1a E7 protein (residues 1-88); assay: HPV1a E7 small-molecule binders, primary screen, biochemical, small-molecule microarray, residues 1-88, 635 nm (AID 1129); details: small-molecule microarray binding, fluorescence 635 nm; higher = more signal
# [3] = target: Focal adhesion kinase 1 (Homo sapiens) (UniProt Q05397); assay: small-molecule microarray binders of FAK, primary screen, biochemical, 635/667 nm fluorescence, BSA, DTT (AID 1130); details: PTK2 binding, 635 nm fluorescence, higher = more signal;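 further: composite of spot emission at 667 nm and signal to noise over triplicate slides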
# Chain of Focal adhesion kinase 1 (Homo sapiens) (Q05397 whole entry, looked up): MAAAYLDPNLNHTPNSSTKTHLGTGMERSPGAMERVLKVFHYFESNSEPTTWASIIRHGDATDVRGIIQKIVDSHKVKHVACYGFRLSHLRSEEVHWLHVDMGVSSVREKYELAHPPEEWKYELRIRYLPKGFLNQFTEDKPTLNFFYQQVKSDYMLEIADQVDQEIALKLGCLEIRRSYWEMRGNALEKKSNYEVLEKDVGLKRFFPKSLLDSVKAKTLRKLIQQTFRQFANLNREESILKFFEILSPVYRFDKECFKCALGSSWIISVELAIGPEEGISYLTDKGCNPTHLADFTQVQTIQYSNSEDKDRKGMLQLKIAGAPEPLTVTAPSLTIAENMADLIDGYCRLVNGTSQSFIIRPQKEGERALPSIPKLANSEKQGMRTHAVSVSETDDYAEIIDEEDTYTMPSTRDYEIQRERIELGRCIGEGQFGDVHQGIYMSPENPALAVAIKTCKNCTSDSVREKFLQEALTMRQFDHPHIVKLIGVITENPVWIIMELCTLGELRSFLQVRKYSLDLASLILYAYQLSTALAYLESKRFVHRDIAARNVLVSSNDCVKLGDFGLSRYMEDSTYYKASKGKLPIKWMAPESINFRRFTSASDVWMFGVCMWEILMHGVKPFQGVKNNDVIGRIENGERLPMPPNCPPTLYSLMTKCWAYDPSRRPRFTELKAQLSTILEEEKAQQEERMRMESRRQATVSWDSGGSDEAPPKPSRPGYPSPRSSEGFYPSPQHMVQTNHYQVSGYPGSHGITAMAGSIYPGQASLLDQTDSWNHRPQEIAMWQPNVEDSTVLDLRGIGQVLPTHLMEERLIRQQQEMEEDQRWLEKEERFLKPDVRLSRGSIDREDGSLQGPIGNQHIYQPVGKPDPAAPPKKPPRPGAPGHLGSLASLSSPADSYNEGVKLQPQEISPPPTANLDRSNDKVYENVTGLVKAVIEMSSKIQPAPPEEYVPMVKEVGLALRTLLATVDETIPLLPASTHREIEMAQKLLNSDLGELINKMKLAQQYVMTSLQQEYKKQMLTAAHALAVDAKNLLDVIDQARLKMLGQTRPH
# [4] = test system: Fibrinogen (Alexa647-labelled); assay: fibrinogen binders on compound microarrays, profiling panel, artefact control for SMM control-protein annotation, biochemical, small-molecule microarray, 635/667 nm fluorescence (AID 1131); details: fibrinogen-A647 binding fluorescence, higher = more signal;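 further: z-score merges 667 nm fluorescence with per-spot signal-to-noise over triplicate slides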
# [5] = target: Follistatin (Homo sapiens) (UniProt P19883); assay: follistatin binders on small-molecule microarrays, primary screen, biochemical, small-molecule microarray, 635/667 nm fluorescence (AID 1132); details: FST binding, 635 nm fluorescence, higher = more signal
# Chain of Follistatin (Homo sapiens) (P19883 whole entry, looked up): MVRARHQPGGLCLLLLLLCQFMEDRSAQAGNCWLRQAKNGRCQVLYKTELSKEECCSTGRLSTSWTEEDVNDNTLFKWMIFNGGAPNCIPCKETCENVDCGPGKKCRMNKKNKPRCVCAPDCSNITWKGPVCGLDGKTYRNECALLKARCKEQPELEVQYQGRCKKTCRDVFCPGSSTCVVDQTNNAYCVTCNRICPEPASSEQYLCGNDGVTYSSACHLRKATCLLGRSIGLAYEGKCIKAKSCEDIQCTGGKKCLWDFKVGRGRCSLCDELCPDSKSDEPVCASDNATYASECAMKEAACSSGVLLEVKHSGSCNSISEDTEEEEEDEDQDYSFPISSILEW
# [6] = target: Fibroblast growth factor 2 (Homo sapiens) (UniProt P09038); assay: FGF2 binders on small-molecule microarrays, primary screen, biochemical, small-molecule microarray, 635/667 nm fluorescence (AID 1133); details: small-molecule microarray binding, FGF2, fluorescence 635/667; higher = more signal
# Chain of Fibroblast growth factor 2 (Homo sapiens) (P09038 whole entry, looked up): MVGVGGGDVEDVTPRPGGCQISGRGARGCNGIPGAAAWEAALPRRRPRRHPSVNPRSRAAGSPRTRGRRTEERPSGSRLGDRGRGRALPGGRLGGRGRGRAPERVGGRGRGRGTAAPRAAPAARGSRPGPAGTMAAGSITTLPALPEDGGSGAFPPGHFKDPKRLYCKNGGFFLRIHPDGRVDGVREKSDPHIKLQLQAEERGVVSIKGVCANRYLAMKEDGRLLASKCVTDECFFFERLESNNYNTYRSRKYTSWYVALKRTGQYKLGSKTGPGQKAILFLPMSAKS
# [7] = mitochondrial membrane potential change in A549 cells, profiling panel, cell-based, JC-1 fluorescence, basal, 24 h, 100 nL (AID 1138); details: higher = more signal;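 further: A549 lung adenocarcinoma cells under basal conditions with no added stimulus; test concentration not given here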
# Lefty1 = Lefty1 binders on small-molecule microarrays, primary screen, biochemical, small-molecule microarray, 635/667 nm fluorescence (AID 1139); details: small-molecule microarray binding, fluorescence 635/667; higher = more signal
# [8] = test system: wheat germ agglutinin (Triticum aestivum), Alexa647-labelled; assay: wheat germ agglutinin binders on compound microarrays, profiling panel, artefact control for SMM control-protein annotation, biochemical, small-molecule microarray, 635/667 nm fluorescence (AID 1140); details: WGA-A647 binding, 635 nm fluorescence, higher = more signal;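 further: score merges 667 nm feature emission with signal to noise over triplicate slides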
# [9] = target: Luciferin 4-monooxygenase (Photinus pyralis) (UniProt P08659); assay: firefly luciferase enzyme inhibitors, primary screen, biochemical, luminescence, purified enzyme, 2006 set (AID 1141); details: SteadyGlo luminescence, 30 min; higher = more signal, called active from +8 up or from −8 down unless noted;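 further: cell-free assay with purified firefly luciferase at 100 ng per well in PBS; test concentration not given here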
# Chain of Luciferin 4-monooxygenase (Photinus pyralis) (P08659 whole entry, looked up): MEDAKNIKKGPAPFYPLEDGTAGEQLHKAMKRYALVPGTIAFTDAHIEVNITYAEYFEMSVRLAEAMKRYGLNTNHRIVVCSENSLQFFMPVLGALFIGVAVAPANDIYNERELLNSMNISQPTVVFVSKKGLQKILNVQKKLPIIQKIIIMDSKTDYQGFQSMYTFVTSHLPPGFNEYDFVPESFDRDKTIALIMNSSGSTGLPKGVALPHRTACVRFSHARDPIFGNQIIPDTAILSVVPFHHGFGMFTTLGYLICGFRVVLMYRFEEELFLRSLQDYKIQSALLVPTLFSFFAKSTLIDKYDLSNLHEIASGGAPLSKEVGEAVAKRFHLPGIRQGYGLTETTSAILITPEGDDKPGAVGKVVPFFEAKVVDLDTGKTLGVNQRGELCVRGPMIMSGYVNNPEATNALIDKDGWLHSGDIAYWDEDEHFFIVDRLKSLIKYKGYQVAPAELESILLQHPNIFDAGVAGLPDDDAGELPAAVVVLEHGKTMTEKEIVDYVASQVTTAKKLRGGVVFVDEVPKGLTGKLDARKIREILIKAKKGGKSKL
# [10] = test system: Wnt5a (protein binding on small-molecule microarray); assay: Wnt5a binders on small-molecule microarray, primary screen, biophysical, 635/667 nm fluorescence (AID 1142); details: 635 nm fluorescence, higher = more signal;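 further: fluorescence read at 667 nm with signal to noise per printed feature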
# [11] = cell viability in Huh7 cells, primary screen, cytotoxicity control for HCV replication inhibitor project, CellTiter-Glo luminescence, basal, 48 h (AID 1143); details: Huh7 HCV replicon, CellTiter-Glo luminescence, 48 h, higher = more signal, called active from +8 up or from −8 down unless noted;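 further: Huh7 hepatoma cells carrying a hepatitis C replication reporter with no stimulus; test concentration not given here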
# [12] = P. aeruginosa biofilm formation inhibitors, primary screen, PAO1 strain, BacTiter-Glo luminescence, LB-PBS (AID 1144); details: 12 h, higher = more signal
# [13] = CREB reporter modulators without forskolin, primary screen, cell-based, PC12, CRE-LacZ reporter, unstimulated (AID 1145); details: no forskolin, luminescence, 4.5 h; higher = more signal, called active from +8 up or from −8 down unless noted
# [14] = CREB reporter modulators under forskolin, primary screen, cell-based, PC12, CRE-LacZ reporter, forskolin-stimulated (AID 1146); details: luminescence, 4.5 h; higher = more signal, called active from +8 up or from −8 down unless noted;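 further: PC12 cells with 6xCRE LacZ reporter stimulated by forskolin 10 µM; beta-galactosidase reporter signal reflecting CREB driven transcription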
# [15] = target: Streptavidin (Streptomyces avidinii) (UniProt P22629); assay: streptavidin binders on small-molecule microarray, primary screen, artefact control for SMM compound annotation, biophysical, 635/667 nm fluorescence (AID 1147); details: streptavidin binding, higher = more signal;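 further: signal reflects streptavidin binding to arrayed compounds as a control protein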
# Chain of Streptavidin (Streptomyces avidinii) (P22629 whole entry, looked up): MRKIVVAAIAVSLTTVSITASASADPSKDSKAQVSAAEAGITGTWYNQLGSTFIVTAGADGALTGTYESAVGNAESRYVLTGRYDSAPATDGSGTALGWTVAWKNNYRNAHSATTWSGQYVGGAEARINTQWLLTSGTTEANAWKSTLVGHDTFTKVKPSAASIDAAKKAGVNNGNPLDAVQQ
# [16] = small-molecule binders of probe aInhba, primary screen, biochemical, small-molecule microarray, 635/667 nm fluorescence (AID 1148); details: higher = more signal; small-molecule microarray, probe aInhba, fluorescence unless noted;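 further: score merges 667nm spot fluorescence with signal-to-noise for antibody binding to printed compounds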
# Torsin-1A (Homo sapiens) [17] = target: Torsin-1A (Homo sapiens) (UniProt O14656); assay: torsin A binders from cell lysate, primary screen, small-molecule microarray, wild-type, 635/667 nm (AID 1149); details: COS7 hTOR1A-WT lysate, 635 nm fluorescence, higher = more signal
# Chain of Torsin-1A (Homo sapiens) (O14656 whole entry, looked up): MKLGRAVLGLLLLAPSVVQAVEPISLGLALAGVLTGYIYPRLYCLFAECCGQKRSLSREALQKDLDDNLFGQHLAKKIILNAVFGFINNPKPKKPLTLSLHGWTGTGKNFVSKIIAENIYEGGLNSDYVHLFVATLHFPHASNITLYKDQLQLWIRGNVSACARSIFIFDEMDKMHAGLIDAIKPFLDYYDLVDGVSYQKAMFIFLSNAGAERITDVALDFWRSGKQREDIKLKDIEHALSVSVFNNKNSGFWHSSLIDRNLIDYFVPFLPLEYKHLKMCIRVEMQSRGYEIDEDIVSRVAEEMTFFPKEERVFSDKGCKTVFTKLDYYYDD
# Torsin-1A (Homo sapiens) [18] = target: Torsin-1A (Homo sapiens) (UniProt O14656); assay: small-molecule binders of mutant TOR1A in lysate, primary screen, cell lysate, small-molecule microarray, COS7 lysate, 635/667 nm fluorescence (AID 1150); details: COS7 hTOR1A mutant lysate, 635 nm fluorescence, higher = more signal;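 further: score pools 667 nm emission and signal to noise measuring lysate protein binding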
# [19] = test system: Sonic hedgehog protein (Shh); assay: small-molecule binders of Shh protein, primary screen, biochemical, small-molecule microarray, 635/667 nm fluorescence (AID 1151); details: small-molecule microarray binding, 635 nm fluorescence; higher = more signal;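 further: Shh protein binding to compounds spotted on small-molecule microarray slides; score combines spot fluorescence intensity with signal-to-noise across triplicate slides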
Compound,composite z-score [1],composite z-score [2],composite z-score [3],composite z-score [4],composite z-score [5],composite z-score [6],z-score [7],composite z-score (Lefty1),composite z-score [8],z-score [9],composite z-score [10],z-score [11],z-score [12],z-score [13],z-score [14],composite z-score [15],composite z-score [16],composite z-score (Torsin-1A (Homo sapiens) [17]),composite z-score (Torsin-1A (Homo sapiens) [18]),composite z-score [19]
O=P(c1ccccc1)(c1ccccc1)N1CC2(CC2)CC(O)(c2ccccc2)C1 (stereo not given),1.11,0.805,1.26,0.77,-0.541,-0.955,0.542,-1.17,0.546,2.44 (inactive),0.323,-1.55 (inactive),0.525 (inactive),0.204 (inactive),-0.927 (inactive),0.386,0.309,-0.316,-0.276,-1.05
CCOC(=O)[C@H]1CC=C2C(=O)Oc3ccccc3[C@@H]21,2.35,-0.268,0.374,-0.192,-0.628,-0.903,-0.955,-0.54,-0.351,1.32 (inactive),-0.652,-1.22 (inactive),-0.473 (inactive),-0.228 (inactive),1.7 (inactive),-0.521,-0.0405,-2.41,-1.59,-0.528
CC1N(P(=O)(c2ccccc2)c2ccccc2)CC(O)(c2ccccc2)CC12CC2 (stereo not given),1.12 and 1.33,0.773 and 0.537,1.39 and 0.264,-0.817 and 0.653,-1.07 and -0.0739,-1.02 and -0.642,0.158 and 0.776,-1.48 and -1.47,-0.322 and 0.637,2.42 (inactive) and 2.44 (inactive),-0.025 and -0.0606,-0.601 (inactive) and -2.65 (inactive),0.693 (inactive) and 0.00162 (inactive),0.0075 (inactive) and -0.179 (inactive),0.84 (inactive) and 0.498 (inactive),-0.586 and 0.107,-0.0589 and 0.475,-1.12 and -0.311,0.699 and 0.319,-0.649 and -1.4
COC(=O)[C@H]1[C@@H](O)[C@@]2(O)c3c(OC)cc(OC)cc3O[C@@]2(c2ccc(OC)cc2)[C@@H]1c1ccccc1,0.287,0.741,0.153,0.323,0.53,0.4,0.862,0.614,0.0623,-1.13 (inactive),0.226,-4.75 (inactive),-0.638 (inactive),1.82 (inactive),1.43 (inactive),0.442,0.0054,0.0165,0.295,0.683
COc1cc2c(cc1O)C=[N+](C)CC2,1.02,-0.662,-0.0048,-1.32,0.469,1.17,1.28,0.495,-0.252,-0.556 (inactive),0.182,-1.29 (inactive),-0.527 (inactive),-0.438 (inactive),-0.811 (inactive),-0.306,-0.152,-1.31,-1.25,1.65
COC(=O)[C@@]1(Cc2ccc(F)cc2)[C@H]2c3cc(C(=O)N(C)C)[nH]c3C[C@H]2CN1C(=O)c1ccccc1,1.8,0.733,0.745,0.817,-0.252,-0.0573,0.843,-0.855,0.186,-0.0137 [setting not given] (inactive),0.163,-0.108 [setting not given] (inactive),0.208 (inactive),-0.754 [setting not given] (inactive),-0.0669 [setting not given] (inactive),0.134,0.143 [setting not given],0.181,0.252,-0.879
COC(=O)[C@@]1(Cc2ccccc2)[C@H]2c3cc(C(=O)N(C)C)[nH]c3C[C@H]2CN1C(=O)c1ccccc1,0.523,-1.26,-0.206,-0.0736,-0.426,-0.387,0.825,-1.29,-0.09,2.27 (inactive),0.155,-0.167 (inactive),-0.0166 (inactive),-0.368 (inactive),-0.897 (inactive),-0.033,-0.147,-0.816,-0.317,-0.836
CCCc1cc2c(n1Cc1ccc(C)cc1)C(C)C1CN(C(=O)c3ccccc3)C(C)(C(=O)OC)C21 (stereo not given),2.14,1.06,1.29,0.889,0.66,0.578,1.14,-0.544,0.833,-1.17 (inactive),0.667,-2.69 (inactive),0.426 (inactive),1.53 (inactive),1.57 (inactive),1.23,0.643,0.55,1.06,-0.2
